Laboratory results taken from ChEMBL document CHEMBL3988442, “University of Dundee, Small-Polar-MMV Screening Library” (2021).
Hit rate of the full screen: of about 48,000 compounds, about 13,000 (27%) showed an effect of 50% or more. Some of the results follow.

Test system: Wolbachia pipientis
Experiment: Anti-Wolbachia Cell-Based Screen
Format: functional
Set-up: scale not given: in the data most compounds retested in dose-response had high values
Details: 5 µM

Row | Compound | Percent Effect
1 | O=C(NCC(O)c1ccc(F)c(F)c1)c1ccccc1F (stereo not given) | -40.57%
2 | CC(=O)N1CCN(C(=O)C[C@@H]2C[C@@H](C(C)C)[C@H](CC#N)C=C2C)CC1 | 4.574%
3 | CCCc1ncc(C(=O)N2CCOC(c3nc(C)n[nH]3)C2)s1 (stereo not given) | 1.166%
4 | CC(C)c1nn(C)c(N(C)C)c1CNCc1ccc2c(c1)OCO2 | -1.149%
5 | COc1ccc(NC(=O)Cn2nc(C)c(C)cc2=O)cc1Cl | -5.001%
6 | Cc1cn2nc(N3CCCC3Cn3nc(C)cc3C)sc2n1 (stereo not given) | 8.981%
7 | CCCC1C=CCN1C(=O)c1cc(COc2ccc3c(c2)OCO3)[nH]n1 (stereo not given) | 106.8%
8 | CCc1noc(CNc2cc3c(cc2Cl)OCCO3)n1 | 29.93%
9 | COCCN1CCCC1c1nccnc1Nc1nccs1 (stereo not given) | 95.24%
10 | Cc1nc(C(=O)N(C)C2CC(=O)N(Cc3ccccc3)C2=O)cs1 (stereo not given) | -12.75%
11 | CC(C)c1nnc2n1CCN(C(C)c1nnc(-c3cccs3)o1)C2 (stereo not given) | -12.3%
12 | CC(C)N1[C@H](Cn2cccn2)C[C@@H]2CN(Cc3ccoc3)CC[C@@H]21.O=C(O)C(F)(F)F.O=C(O)C(F)(F)F.O=C(O)C(F)(F)F | -17.46%
13 | CC(=O)N[C@@H]1CN(C2CCN(c3cccc(Cl)c3)CC2)C[C@H]1C(C)C | 15.95%
14 | CC1CCN(Cn2nc(-c3ccc(F)cc3)oc2=O)CC1 | 4.807%
15 | Cc1cccnc1CN1CCN(C(=O)c2cnn(C(C)C)c2)CC1 | 94.71%
16 | COc1cccc(CNC(=O)CCOc2ccccc2C)c1 | 9.384%
17 | CN(C)c1ncc(CN2CCC(c3nnsc3S(C)(=O)=O)CC2)cn1 | -8.857%
18 | COc1ccccc1Oc1ncccc1CNC(=O)C(C)N1CCCC1 (stereo not given) | -2.64%
19 | COc1ccc(CN2C[C@@H]3COC[C@]3(COc3cccnc3)C2)cc1.O=C(O)C(F)(F)F.O=C(O)C(F)(F)F | 13.03%
20 | CCCC(C)(C)NC(=O)c1cnc(CC)s1 | -7.388%
21 | NC(=O)CN1CC2(CCC1=O)CCN(Cc1cc(F)cc(F)c1)CC2 | 6.606%
22 | CCN(c1cccc(F)c1)S(=O)(=O)c1cc(C(=O)O)cc2c1CCC2 | -8.987%
23 | COC(=O)c1ccc2ccn(CC3CCCCO3)c(=O)c2c1 (stereo not given) | -39.6%
24 | Cc1noc(C)c1CNCC1CCCN1c1cccnn1 (stereo not given) | 5.268%
25 | O=C1CCC2(CCCN(c3ncc(Cl)cc3F)C2)CN1CC1CC1 (stereo not given) | -9.557%

Row | Compound | Percent Effect
26 | Cn1nc(C2CCNC2)c2c(C(=O)NCC(F)(F)F)cc(C3CC3)nc21 (stereo not given) | 104.4%
27 | NC(=O)C1(c2cnccn2)CCCN1Cc1cccc(Cl)c1 (stereo not given) | 110.7%
28 | CC(C)COc1ccccc1C(N)CC(C)C (stereo not given) | 3.721%
29 | COc1ncccc1CNC(=O)NCCNC(=O)c1ccco1 | 0.6647%
30 | COc1ccc(F)cc1S(=O)(=O)N1CCN(CCn2ccnc2)CC1 | 123.5%
31 | CCCc1noc(CN2CCN(c3nccs3)CC2)n1 | 101%
32 | COC(=O)c1cccc(C(=O)N2CCN(c3ccc(OC)cc3)CC2)n1 | 142.3%
33 | CN1CCCC[C@@H]2[C@H]1[C@@H](c1ccccc1)CCN2C(=O)c1cccnc1 | 94.07%
34 | COc1cc(N2CCC3(CCN(C(=O)c4cccnc4)CC3)C2)ncn1.O=C(O)C(F)(F)F | -2.068%
35 | Cc1nc(C)n(CC2CCCN(CCc3ccncc3)C2)n1 (stereo not given) | -0.4528%
36 | O=C(CNc1nc(C(F)(F)F)cs1)N1CCc2sccc2C1 | 8.259%
37 | Cc1nnc2n1CCN(CC(=O)NC(C)c1cc3ccccc3o1)C2 (stereo not given) | -0.5236%
38 | Cc1cnn(CCC(=O)N2CCN(c3ccc(C#N)cn3)CC2)c1 | 122.4%
39 | CCNc1cc2c(nn1)CCN(C(=O)c1ccc(-n3cccn3)nc1)C2 | 97.41%
40 | CC(C)NC(=O)c1nnn(-c2cccc(C(F)(F)F)c2)c1N | 5.987%
41 | Cc1cc(C)n(C2CCCN(C(=O)c3c[nH]c(=O)c(Cl)c3)C2)n1 (stereo not given) | -7.23%
42 | CC1N(c2cnn(C)c2)C(=O)COC12CCN(CC1CC1)CC2.O=C(O)C(F)(F)F (stereo not given) | 102.9%
43 | Cc1ccc(N2N=C(C(N)=O)S(=O)(=O)c3cccnc32)cc1 | 70.93%
44 | Cc1ccc(CSc2nc(N)cc(NCCC(=O)N3CCCC3)n2)cc1 | 92.81%
45 | Cc1nc2n(n1)CC(NCc1cc(Cl)c3c(c1)OCCCO3)CC2 (stereo not given) | 2.469%
46 | CC(c1nccs1)N(C)S(=O)(=O)NCc1ccccc1 (stereo not given) | 97.09%
47 | Cc1nc(N2CCCC2)nc2c1CN(C(C)C)CC2.O=C(O)C(F)(F)F | -22.93%
48 | CN(C)CCOCc1cncc2c1CCN(Cc1ccccn1)C2.O=C(O)C(F)(F)F.O=C(O)C(F)(F)F.O=C(O)C(F)(F)F | 94.64%
49 | Cn1cc(C(C)(O)CNC(=O)c2ccc(Br)s2)cn1 (stereo not given) | 0.7525%
50 | CN1CC(=O)N(c2cccc(F)c2)CC12CCN(Cc1ccsc1)C2.O=C(O)C(F)(F)F.O=C(O)C(F)(F)F (stereo not given) | 7.196%

Row | Compound | Percent Effect
51 | COc1ccc(CNC2CCCc3nc(N(C)C)ncc32)c(OC)c1 (stereo not given) | 113.1%
52 | Cc1nccc(CNS(=O)(=O)N(C)Cc2ccc(Cl)cc2)n1 | -3.155%
53 | CC(C)=CCN1C[C@H]2CC[C@@H]1CN(C(=O)c1ccc3[nH]cnc3c1)C2 | 1.607%
54 | CN(C)c1ncc(NS(=O)(=O)c2ccc(OC(F)(F)F)cc2)cn1 | 123.3%
55 | O=C(c1cncc(Br)c1)N1CCCc2ccc(F)cc21 | 6.203%
56 | Cc1n[nH]c(C)c1-c1cc(-c2cccc(O)c2)nc(N)c1C#N | 88.86%
57 | CSC(CNS(=O)(=O)c1cnn(C)c1)c1cccc(Cl)c1 (stereo not given) | -0.2397%
58 | Cl.c1cc(CNCc2ccnc(N3CCCC3)c2)c2c(c1)OCCO2 | 3.03%
59 | COC(CNC(=O)c1ccc[nH]1)c1cccc(Cl)c1 (stereo not given) | -25.79%
60 | Cc1cccc(CN2CCCC3(CCN(CC4CCCO4)CC3)C2)n1.O=C(O)C(F)(F)F.O=C(O)C(F)(F)F (stereo not given) | 92.13%
61 | Cc1cc(C(=O)N2CCC(n3cc(CO)nn3)CC2)ccc1F | 2.644%
62 | O=C(c1cccnc1O)N1CCC(COc2ccccc2)CC1 | -5.095%
63 | CNc1cc(C2CCCN2Cc2ccccc2C(=O)O)ccn1 (stereo not given) | -9.621%
64 | CC1=N[C@@]2(CC[C@@H]3CN(C(=O)NCC(C)C)C[C@@H]32)C(=O)N1C | 7.686%
65 | CN1CCN(Cc2cccc(NCc3cc[nH]n3)c2)CC1 | -14.54%
66 | Cc1ccc(N2CCOCC3(CCCN(c4ncc(F)cn4)C3)C2)nn1 (stereo not given) | 110.3%
67 | CCc1nc(C2CCCN(C(=O)c3cccc4c3ccn4C)C2)no1 (stereo not given) | -5.539%
68 | CCCc1nc(C(C)(C)NC(=O)C2CC(=O)N(CC3CC3)C2)no1 (stereo not given) | -6.715%
69 | CC(NC(N)=O)C(=O)N1CCCN(Cc2nccn2C(C)C)CC1 (stereo not given) | -6.463%
70 | Cc1cnc(N2C[C@@H]3[C@@H](C2)OCC(=O)N3C)nc1 | -11.2%
71 | CC(C)CNC(=O)C1=NOC2(CCN(Cc3ccc(C(C)C)cc3)C2)C1 (stereo not given) | 105.9%
72 | O=C(c1ccc(Cl)cc1)N1CCC(N2CCCCC2=O)CC1 | 103%
73 | COC1CCN(C(=O)Cc2csc(-c3ncccn3)n2)CC1 | -12.9%
74 | COC(=O)CCNC(=O)c1cc(Br)c2c(c1)OCCO2 | -24.52%
75 | Cc1nc(CN2CCCN(c3nccs3)CC2)no1 | 78.71%

Row | Compound | Percent Effect
76 | O=C(CCc1cccnc1)Nc1ccc(OCC2CCOCC2)cc1 | -6.342%
77 | Cc1occc1C(=O)NCC(=O)N1CCC(COc2ccccc2)CC1 | 1.262%
78 | COc1ccc(Nc2cc(C)nc(C)n2)cc1N1CCCC1=O | -4.769%
79 | O=C(O)C(F)(F)F.O=C(O)C(F)(F)F.c1cnc(N2CCOC3(CCCN(c4cnccn4)C3)C2)nc1 (stereo not given) | -4.65%
80 | CN(C)CCN(Cc1ccccc1)C(=O)CN1CCCNC1=O | -13.77%
81 | CCN1CC(C(=O)NCc2ccccc2-n2cccn2)CC1=O (stereo not given) | 3.983%
82 | CC(=O)N1CCCCC1c1cc(CO)[nH]n1 (stereo not given) | -3.311%
83 | CCCc1nnc(N(C)CC2CCN(CC(C)C)C2)o1 (stereo not given) | 22.96%
84 | Cc1ccnc(N2C[C@@H]3CC[C@H](C2)N(CC2CCC2)C3=O)n1 | 15.62%
85 | CCc1ccc2nc(C)cc(C(=O)N[C@@H]3CNC[C@H]3O)c2c1 | -12.87%
86 | O=C(C(c1ccc(F)cc1)N1CCCCC1)N1CCn2cncc2C1 (stereo not given) | 7.503%
87 | CCC(=O)NCc1cc(Br)c(OC)c(OC)c1 | -2.986%
88 | Cc1nc(-c2cnn(C)c2)nc2c1CN(C(=O)c1cccn1C)CC2 | -11.99%
89 | CCN(Cc1ccco1)C(=O)C1=NN(c2ccccc2)C(=O)CN1 | 5.452%
90 | Cc1nc(N2CCOCC2)nc2c1CCN(C(=O)NC1CCCC1)CC2 | 25.82%
91 | O=C(NCCn1nc2ccccn2c1=O)c1cccc2[nH]ncc12 | -8.467%
92 | CCOC(=O)[C@]12CCCN(Cc3cccs3)C[C@H]1CN(C(C)=O)C2.O=C(O)C(F)(F)F | 93.24%
93 | Cc1cnn(CC2CCCN2Cc2coc(-c3ccccc3)n2)c1 (stereo not given) | 17.84%
94 | Cc1ccc(OCc2cccc(C(=O)N(C)C(C)CC#N)c2)cn1 (stereo not given) | -5.236%
95 | Cc1ccc(S(=O)(=O)N2CCc3nc(C4CCNCC4)ncc3C2)cc1.Cl | -12.78%
96 | COc1ccc([C@@H]2C[C@H](NC(C)=O)C[C@H](Cc3ccccc3)O2)cn1 | -17%
97 | OC1(CNc2ccc(Br)cn2)CCOCC1 | 9.923%
98 | O=C(C1CCCO1)N1CC[C@@H]2CN(Cc3ccccc3)S(=O)(=O)[C@@H]2CC1 (stereo not given in full) | -10.05%
99 | CCN(Cc1nccn1C)C(=O)c1ccc(NCCc2c[nH]cn2)nc1 | -4.233%
100 | O=C(c1ccc(-n2cnnn2)cc1)N1CCCC(n2ccnc2)C1 (stereo not given) | 90.08%
